Sampled rows, rich in hits. Any-hit rate of the full collection: about 2.3%.
Tau fluor counter: counter-screen for tau fibril formation inhibitors. tau K18 P301L Alexa594 fluorescence, heparin fibrillization. Potency, µM (highest dose often 57.7 µM). 280,000 tested, 0.93% active. AID 1463; note: nearly all actives have a fitted effect of over 55% in size
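Human tau K18 P301L (15 uM unlabeled, 0.24 uM Alexa 594-labeled) in 100 mM sodium acetate pH 7 with 20 uM heparin, 6 hr at 37 C. ThT 30 uM added, 1 hr ambient; Alexa 594 FP and total fluorescence read at 555/632 nm.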
Tau fibril FP: tau fibrillization inhibition (FP). K18 P301L tau heparin fibrillization, Alexa594 FP, 6 h. Potency, µM (doses to about 57.7 µM), usual class: inhibitors. 280,000 tested, 0.39% active. AID 1468; note: nearly all actives have a fitted effect of over 55% in size
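Human tau K18 […] P301L fragment, 15 uM unlabeled plus 0.24 uM Alexa 594-labeled tau (final), with compound and 20 uM heparin in 100 mM sodium acetate pH 7; 6 hr at 37 C, then Alexa 594 FP read.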
USP1 inh: blocks the human USP1/UAF1 deubiquitinase complex; recombinant USP1/UAF1, Ub-Rhodamine cleavage fluorescence; Potency, µM (highest dose often 57.1 µM), actives largely listed as inhibitors; AID 743255; 390,000 tested, 0.23% active; note: nearly all actives have a fitted effect of over 60% in size
Target sequence (O94782 whole entry, looked up): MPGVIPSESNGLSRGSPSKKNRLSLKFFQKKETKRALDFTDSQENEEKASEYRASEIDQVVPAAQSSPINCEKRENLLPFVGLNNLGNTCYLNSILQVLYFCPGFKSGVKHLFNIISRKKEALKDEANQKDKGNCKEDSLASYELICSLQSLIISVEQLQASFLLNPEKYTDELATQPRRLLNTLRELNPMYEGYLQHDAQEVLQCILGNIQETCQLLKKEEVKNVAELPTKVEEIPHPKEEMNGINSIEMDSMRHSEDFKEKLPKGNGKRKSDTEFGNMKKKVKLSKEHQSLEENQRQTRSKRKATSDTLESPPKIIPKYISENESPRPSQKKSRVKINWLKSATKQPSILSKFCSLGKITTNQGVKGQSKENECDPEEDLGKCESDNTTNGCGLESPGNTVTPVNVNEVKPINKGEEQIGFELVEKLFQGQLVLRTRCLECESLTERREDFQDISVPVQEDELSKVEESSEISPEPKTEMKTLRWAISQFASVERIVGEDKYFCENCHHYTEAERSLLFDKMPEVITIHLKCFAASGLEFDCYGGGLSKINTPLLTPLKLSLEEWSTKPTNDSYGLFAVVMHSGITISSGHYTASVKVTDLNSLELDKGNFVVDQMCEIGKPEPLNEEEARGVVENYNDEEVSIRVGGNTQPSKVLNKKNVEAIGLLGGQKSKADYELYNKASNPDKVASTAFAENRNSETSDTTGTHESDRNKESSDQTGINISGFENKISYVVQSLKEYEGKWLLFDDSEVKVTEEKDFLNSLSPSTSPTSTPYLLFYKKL
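USP1/UAF1 complex at 1 nM was preincubated with compound for 15 min at room temperature, then Ub-Rho substrate (150nM final) was added. Fluorescence (480/540 nm) was read kinetically, 6 reads every 60 seconds.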
Tau fibril ThT: inhibitors of human tau fibril formation, thioflavin T binding; 270,000 tested, 2.1% active; Potency, µM (top dose mostly 57.4 µM), actives largely listed as inhibitors; AID 1460; P10636; recombinant tau K18 P301L, heparin-induced fibrillization, ThT fluorescence; note: nearly all actives have a fitted effect of over 55% in size
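Fibril formation assay: tau K18 P301L at 15 uM with trace Alexa 594 label, heparin inducer 20 uM, pH 7 sodium acetate buffer, 37 C for 6 hr; endpoint ThT signal.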
FBPA coupling cs: counter-screen for Giardia aldolase inhibitors: coupling enzyme system; AID 2472; coupling enzyme system counterscreen, AmpLite Red fluorescence; activity change, negative = inhibition, % at 58.2 µM, hits read low; 290,000 tested, 0.67% active; in the data active = activity change below about -30%
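Compounds tested against the coupling enzymes alone at 57.5 uM final; readout was AmpLite Red fluorescence (525/598 nm) after 20 min at RT.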
Numbers stand for hits; i = inactive; ? = inconclusive; nt = not tested or not shown; [ ] = remark or other dose. Unless noted, calls come from the whole dose curve; as a rule, active = well fitted curve in the direction sought with a large enough effect; inconclusive = small, poorly fitted or top-dose-only effect, or another doubt; inactive = no such curve, though single readings can be large; an effect the other way counts as inactive or inconclusive.

SMILES | Tau fluor counter | Tau fibril FP | USP1 inh | Tau fibril ThT | FBPA coupling cs
Cc1cccc(OCCC(=O)NCC(=O)Nc2cccc(C)c2C)c1 | i | i | i | i | -35
COc1ccccc1OCC(=O)NNC(=O)CCCC(=O)NNC(=O)COc1ccccc1OC | nt | nt | i | nt | i
CCCOC(=O)c1ccc(Oc2cn[nH]c2-c2ccc(O)cc2O)cc1 | 5µM[quencher] | ? | i | ? | i
N#C/C(=C\c1ccc(-c2ccc(C(=O)O)cc2)o1)c1nc2ccccc2[nH]1 | ? | i | 28.2µM | ? | i
CCCOC(=O)c1ccc(Oc2cn[nH]c2-c2ccc(OCC(=O)NN)cc2O)cc1 | 28µM[quencher] | i | i | i | i
CCOC(=O)c1c(NC(=O)c2ccccc2C)sc2c1CCCC2 | i | ? | i | 32µM | nt
CCOCCCNC(=O)c1ccc(-n2c(-c3ccccc3)cc3c2CCC(C)C3)cc1 (stereo not drawn) | ? | 5.01µM | ? | i | nt
Cc1ccc2nc(C)cc(SCC(=O)N/N=C/c3ccco3)c2c1 | nt | nt | i | nt | nt
CNC(=O)Nc1cccc(-c2cc(-c3c(Cl)cccc3Cl)no2)c1 | ? | 22µM | i | i | i
O=C(Nc1nnc(S(=O)(=O)N2CCOCC2)s1)c1cccc(F)c1 | ? | ? | i | ? | i
CN(C)c1ccc(/C=C/C(=O)c2ccccc2O)cc1 | ? | ? | ? | 3.98µM | i
Cc1cccc(-c2c3c(=O)n(C)c(=O)n(C)c3cn2-c2ccccc2O)c1 | i | i | i | i | -39
COc1ccc(-c2[nH]c(-c3ccc(OC)c(OC)c3)nc2SCC(=O)Nc2ccccc2)cc1 | 6.31µM[quencher] | i | i | i | nt
COC(=O)C=P(c1ccccc1)(c1ccccc1)c1ccccc1 | i | i | nt | i | i
N#C/C(=N\Nc1cccc(C(F)(F)F)c1)C(=O)c1csc(-c2cccnc2)n1 | i | i | ? | 4.5µM | i
O=C1/C(=C/c2cccs2)COc2ccccc21 | i | i | i | ? | i
N#C/C(=C/c1ccc(O)c(O)c1)C(=O)OC/C=C/c1ccccc1 | 11.2µM[quencher] | ? | nt | 11.2µM | nt
COc1ccc(-c2cn3nc(SCC(=O)Nc4cccc(C)c4C)ccc3n2)cc1 | i | i | i | i | nt
COc1ccc2ccccc2c1C1CC(=O)N2CN(Cc3ccco3)CSC2=C1C#N (stereo not drawn) | i | ? | ? | ? | i
C/C(=N\NC(=O)COc1ccc([N+](=O)[O-])cc1)c1ccco1 | nt | nt | i | nt | nt
O=S(=O)(c1ccc2[nH]c3c(c2c1)CCCCC3)N1CCN(c2cccc(Cl)c2)CC1 | ? | i | i | i | nt
COc1ccc(/C=C/C=C2\NC(=S)NC2=O)cc1 | i | i | i | 2µM | i
COc1ccc(OC)c(NC(=O)CSC2=Nc3ccccc3C3=NC(CCC(=O)NCCc4ccccc4)C(=O)N23)c1 (stereo not drawn) | i | i | i | i | nt
CCCCN=Cc1c(C)[nH]n(-c2ccccc2)c1=S | i | i | i | ? | i
COc1cc(/C=C2\SC(=Nc3ccccc3)NC2=O)cc(Cl)c1O | nt | nt | ? | nt | i
SMILES | Tau fluor counter | Tau fibril FP | USP1 inh | Tau fibril ThT | FBPA coupling cs
Cc1cccc(C(=O)Nc2nnc(S(=O)(=O)N3CCOCC3)s2)c1 | i | i | i | 3.5µM | i
CCOc1cc(-c2cc(-c3ccccc3)nc(N)c2C#N)ccc1O | ? | i | i | i | i
COc1cc2c3nnc(-c4ccc(F)cc4)c-3cn(Cc3ccc(F)cc3)c2cc1OC | i | ? | i | ? | i
Cc1ccc(NS(=O)(=O)c2ccc3[nH]c4c(c3c2)CCCCCC4)cc1Cl | 7.1µM[quencher] | i | i | i | nt
CC1CCC(C(C)C)C2=C1C(C#N)(C#N)C(C#N)(C#N)C(c1ccccc1)N2 (stereo not drawn) | ? | i | i | 22µM | i
COc1ccc(NC(=O)c2c(NC(=O)C(F)(F)F)sc3c2CCCCC3)cc1 | ? | i | i | 16µM | nt
CCN1CCN(c2cc(C)c3cc(NC(=O)/C=C/c4cccc(OC)c4OC)ccc3n2)CC1 | 18µM[quencher] | i | i | 3.2µM | nt
COC1=C(Br)C(=O)c2nc(C)ccc2C1=O | nt | nt | 25.1µM | nt | nt
COc1ccc(CCN2C(=O)CC(NNc3ccc([N+](=O)[O-])cc3)C2=O)cc1OC (stereo not drawn) | ? | i | i | 11µM | i
O=C(CCS(=O)(=O)c1nc(-c2ccc3c(c2)OCO3)cc(C(F)(F)F)n1)Nc1ccc(Br)cc1 | i | i | i | i | nt
COc1ccc2[nH]c3c(N4CC(C)OC(C)C4)ncnc3c2c1 (stereo not drawn) | i | i | i | i | i
COc1ccc(NC(=O)CN(C)C(=O)c2ccc(N3CCCCC3)c([N+](=O)[O-])c2)cc1 | nt | nt | i | nt | nt
O=C(C1=C(O)/C(=C/c2ccc(O)cc2)CCC1)C(F)(F)F | ? | ? | ? | 28µM | i
COc1ccc(/C=C/C(=O)Nc2ccc3nc(N4CCC(C)CC4)cc(C)c3c2)cc1 | 4µM[quencher] | i | i | ? | nt
CCCCCCCC/C=C\CCCCCCCC(=O)OC[C@@H](O)COP(=O)(O)O | i | i | nt | i | i
C/C(=N\Nc1ccc([N+](=O)[O-])cc1)c1ccco1 | ? | i | ? | 5µM | i
COc1cc(NC(=O)c2cc3nc(-c4ccccc4)cc(-c4ccccc4)n3n2)c(OC)cc1Cl | i | i | i | i | nt
CCOC(=O)C(C)Sc1nnc2cc(C)c3ccccc3n12 (stereo not drawn) | i | i | i | i | nt
CCCC[C@]12Cc3ccccc3[C@H](O1)C1=C(O2)C(=O)c2ccccc2C1=O | nt | nt | nt | nt | i
CCc1cc(SC#N)cc(C)c1N | i | ? | i | 14.1µM | i
Nc1cc(-c2ccc(Br)cc2)nn1S(=O)(=O)c1cccc2nsnc12 | 12.6µM[quencher] | i | i | ? | i
NC(=O)CC(NC(=O)c1ccccc1)c1ccc(NCc2ccccc2)c([N+](=O)[O-])c1 (stereo not drawn) | i | i | i | 12.6µM | i
N[C@@H](C(=O)N[C@@H]1C(=O)N2C(C(=O)O)=C(Cl)CS[C@H]12)c1ccccc1 | i | ? | i | 28µM | i
COc1ccc(NC(=S)Nc2ccc3nccnc3c2)cc1 | i | i | i | ? | -38.0
COc1cc2c3nnc(-c4ccc(F)cc4)c-3cn(Cc3ccccc3)c2cc1OC | i | i | 32µM | ? | i
CN(c1ccccc1)S(=O)(=O)c1nnc(NC(=O)c2ccccc2)s1 | i | i | i | ? | nt
Cc1ccccc1NC(=O)CSc1nc2c(c(=O)n(C)c(=O)n2C)n1Cc1ccccc1F | i | i | i | i | nt
O=[N+]([O-])c1ccc(C=NNc2ccccc2)cc1 | nt | nt | i | nt | nt
CCN1CCN(C2=C(NS(=O)(=O)c3ccc(NC(C)=O)cc3)C(=O)c3ccccc3C2=O)CC1 | nt | nt | i | nt | nt
N#Cc1c(Nc2ccccc2Cl)s[nH]c1=O | ? | 8.9µM | i | 7.9µM | i
